The results in this text go back to PubChem BioAssay (NCI).

This is part of a sample that, as a whole, favours compounds with a hit. Of some 83,000 tested, about 20% had one in any assay.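 How to read the values: 0–100, growth inhibition (40 = 60% inhibited); 0, no net growth; -100 to 0, cell death (-40 = 40% of starting cells died; -100 = all dead).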 Values without a mark were called inactive. Calls of active or inactive are those of the source. The calls were made as follows: active = growth percent below 10; inactive = the rest.

Among the test systems are NCI-H23 lung; NCI-H226 lung; NCI-H322M lung; HOP-62 NSCLC; NCI-H460 lung; HOP-92 NSCLC; NCI-H522 lung; A549/ATCC NSCLC; 786-0 renal; COLO 205 colon.
Test in all cases: NCI-60 one-dose screen, 48 h (100 = growth as untreated, 0 = no growth, -100 = all killed)
What all share (conditions): 10 µM unless noted

With `CN(C)c1ccc(/C=C\N=Nc2ccc(Br)cc2)cc1`, the growth in the assay on NCI-H23 lung is 79.8%; with NCI-H226 lung, 79.7%; in the assay with NCI-H322M lung it was 77.9%; in the assay on HOP-62 NSCLC, 95.1%; in the assay with NCI-H460 lung, 51.2%; in the assay with HOP-92 NSCLC, 76.1%. For the same compound, the growth in the assay with NCI-H522 lung is 37.9%; with A549/ATCC NSCLC it was 58.7%; with 786-0 renal it was 57.3%; with COLO 205 colon, 82.1%.
With `Clc1ccc([I+]c2ccc(Cl)cc2Cl)c(Cl)c1`, the growth in the assay on NCI-H23 lung is 18%; with NCI-H226 lung, 102%; in the assay with NCI-H322M lung it was 77.2%; in the assay on HOP-62 NSCLC, 36.5%; in the assay with NCI-H460 lung it was 81%; with HOP-92 NSCLC it was 14.9%. The growth is -91.1% (active) with NCI-H522 lung, 76% in the assay with A549/ATCC NSCLC, 11.2% in the assay on 786-0 renal and -79.2% (active) in the assay with COLO 205 colon.
For `O=[N+]([O-])c1c(S(=O)(=O)O)cc2cc(S(=O)(=O)O)ccc2c1[N+](=O)[O-]`, the growth with NCI-H23 lung is 90.6%; in the assay on NCI-H226 lung it was 108%; with NCI-H322M lung it was 92.6%; in the assay on HOP-62 NSCLC it was 109%; in the assay with NCI-H460 lung, 105%; in the assay on HOP-92 NSCLC it was 103%. The growth in the assay with NCI-H522 lung is 86.1%; in the assay on A549/ATCC NSCLC it was 98.9%; in the assay on 786-0 renal, 103%; in the assay with COLO 205 colon, 117%.
As to `Nc1nn2cc(-c3ccc(Cl)s3)nc2c2ccccc12`, the growth was 102% with NCI-H23 lung; 94.8% in the assay with NCI-H226 lung; 96.7% in the assay on NCI-H322M lung; 76.4% with HOP-62 NSCLC; 86.8% with NCI-H460 lung; 67% in the assay with HOP-92 NSCLC. The growth in the assay on NCI-H522 lung is 78.5%; in the assay with A549/ATCC NSCLC, 83.9%; in the assay with 786-0 renal, 104%; with COLO 205 colon it was 95.2%.
For `COc1cccc(/C=C2\SC(N3CCN(c4ccccn4)CC3)=NC2=O)c1`, the growth is 95.5% in the assay with NCI-H23 lung; 108% in the assay on NCI-H226 lung; 88.8% with NCI-H322M lung; 93.6% in the assay on HOP-62 NSCLC; 107% with NCI-H460 lung; 92.7% in the assay with HOP-92 NSCLC. Further, the growth in the assay on NCI-H522 lung is 71.6%; in the assay with A549/ATCC NSCLC, 94.5%; with 786-0 renal it was 108%; with COLO 205 colon, 119%.
For `Nc1nc(-c2cc3ccccc3o2)cc(=O)c(=O)[nH]1`, the growth in the assay with NCI-H23 lung is 105%; in the assay with NCI-H226 lung, 95.7%; with NCI-H322M lung, 95.4%; in the assay with HOP-62 NSCLC, 96.6%; in the assay on NCI-H460 lung, 98.1%; in the assay with HOP-92 NSCLC, -2.74% (active). Also, the growth in the assay with NCI-H522 lung is 91.9%; in the assay on A549/ATCC NSCLC, 110%; in the assay on 786-0 renal, 107%; in the assay on COLO 205 colon, 106%.
On to `C=C1C(=O)O[C@H]2[C@H]1CC/C(COC(=O)NCCc1ccc(Br)cc1)=C\CC[C@@]1(C)O[C@@H]21`, for which the growth is 62.6% with NCI-H23 lung; 13.2% in the assay with NCI-H226 lung; 85.4% with NCI-H322M lung; 54.6% in the assay with HOP-62 NSCLC; 61.2% in the assay on NCI-H460 lung; 33.6% with HOP-92 NSCLC. The growth in the assay with NCI-H522 lung is -52.1% (active); in the assay on A549/ATCC NSCLC, 77.8%; in the assay with 786-0 renal, -52.9% (active); with COLO 205 colon it was -25.3% (active).
Take `CC(C)CCC[C@@H](C)[C@H]1CC[C@H]2[C@@H]3CC[C@H]4C/C(=N/O)CC[C@]4(C)[C@H]3CC[C@]12C`: the growth was 107% in the assay on NCI-H23 lung; 92.1% in the assay with NCI-H226 lung; 103% with NCI-H322M lung; 92.8% in the assay on HOP-62 NSCLC; 106% with NCI-H460 lung; 101% in the assay with HOP-92 NSCLC. Also, the growth in the assay with NCI-H522 lung was 104%; in the assay with A549/ATCC NSCLC, 73.1%; in the assay on 786-0 renal, 102%; in the assay with COLO 205 colon, 108%.
Take `Cc1ccc(-c2csc3nc(C)c(CCCl)c(=O)n23)cc1`: the growth in the assay with NCI-H23 lung is 87.5%; in the assay on NCI-H226 lung, 78.6%; in the assay with NCI-H322M lung, 98.5%; in the assay on HOP-62 NSCLC, 87.8%; in the assay with NCI-H460 lung it was 99.5%; in the assay on HOP-92 NSCLC, 80.8%. The growth with NCI-H522 lung was 88.8%; with A549/ATCC NSCLC, 98%; in the assay with 786-0 renal it was 104%; in the assay on COLO 205 colon, 119%.
Turning to `COc1cc(Cn2c(SCCC(=O)Nc3ccc(F)cc3)nc3ccccc3c2=O)cc(OC)c1OC`, the growth was 90.5% with NCI-H23 lung; 79% in the assay on NCI-H226 lung; 81.1% in the assay with NCI-H322M lung; 82.7% in the assay with HOP-62 NSCLC; 96.8% in the assay on NCI-H460 lung; 55.1% in the assay on HOP-92 NSCLC. In addition, the growth with NCI-H522 lung was 53.8%; in the assay with A549/ATCC NSCLC it was 83.5%; in the assay on 786-0 renal it was 90.5%; in the assay on COLO 205 colon it was 95.8%.
As for `CCn1cc(C(=O)O)c(=O)c2cc(F)c(N3CCN(S(=O)(=O)c4ccc(Cl)cc4Cl)CC3)cc21`, the growth in the assay with NCI-H23 lung was -3.58% (active); with NCI-H226 lung it was 13.1%; in the assay on NCI-H322M lung it was -5.57% (active); in the assay with HOP-62 NSCLC, 19.5%; with NCI-H460 lung, 10.9%; with HOP-92 NSCLC, -9.06% (active). The growth with NCI-H522 lung was -75.8% (active); with A549/ATCC NSCLC, 2.05% (active); in the assay on 786-0 renal, 18.7%; with COLO 205 colon, -59.8% (active).
On to `COc1cc2nc(SCc3cc(OC)c(OC)c(OC)c3)n(Cc3ccccc3)c(=O)c2cc1OC`, for which the growth in the assay with NCI-H23 lung was 20.5%; with NCI-H226 lung, 49.7%; in the assay on NCI-H322M lung, 45.4%; in the assay with HOP-62 NSCLC, 41.4%; in the assay with NCI-H460 lung it was 22.3%; in the assay with HOP-92 NSCLC it was 62.7%. The growth with NCI-H522 lung was -33% (active); with A549/ATCC NSCLC it was 36.9%; in the assay with 786-0 renal, 36.8%; in the assay on COLO 205 colon, 7.38% (active).
`Cc1ccc(Cn2c(-c3cccs3)nc3ccccc32)cc1`: the growth in the assay with NCI-H23 lung is 96.2%; with NCI-H226 lung it was 77.3%; in the assay with NCI-H322M lung, 92%; in the assay on HOP-62 NSCLC, 105%; in the assay with NCI-H460 lung it was 88%; in the assay on HOP-92 NSCLC, 72.5%. Also, the growth in the assay on NCI-H522 lung was 85.1%; with A549/ATCC NSCLC, 74.2%; with 786-0 renal, 99%; with COLO 205 colon, 110%.
Regarding `Clc1ccc(/C=C/c2nc(N3CCOCC3)c3nc(Cl)c(Cl)cc3n2)cc1`, the growth in the assay on NCI-H23 lung is 92.2%; with NCI-H226 lung, 106%; in the assay with NCI-H322M lung, 111%; in the assay with HOP-62 NSCLC, 110%; with NCI-H460 lung it was 105%; in the assay with HOP-92 NSCLC, 94.1%. For the same compound, the growth is 95.5% in the assay on NCI-H522 lung, 107% in the assay on A549/ATCC NSCLC, 92.2% in the assay with 786-0 renal and 102% in the assay with COLO 205 colon.
